AmpC inh no detg: blocks E. coli AmpC beta-lactamase in detergent-free assay; P00811; AmpC nitrocefin hydrolysis, absorbance 480 nm, 0.0001% Triton; Potency, µM (series often up to 57.1 µM), inactives show at the top dose activity change, negative = inhibition, hits mostly inhibitors; hit rate 0.52% among 330,000; AID 485341;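 further: plate controls were no compound for no effect and no enzyme for full effect; nearly all actives have a fitted effect of over 20% in size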
Target sequence (P00811 whole entry, looked up): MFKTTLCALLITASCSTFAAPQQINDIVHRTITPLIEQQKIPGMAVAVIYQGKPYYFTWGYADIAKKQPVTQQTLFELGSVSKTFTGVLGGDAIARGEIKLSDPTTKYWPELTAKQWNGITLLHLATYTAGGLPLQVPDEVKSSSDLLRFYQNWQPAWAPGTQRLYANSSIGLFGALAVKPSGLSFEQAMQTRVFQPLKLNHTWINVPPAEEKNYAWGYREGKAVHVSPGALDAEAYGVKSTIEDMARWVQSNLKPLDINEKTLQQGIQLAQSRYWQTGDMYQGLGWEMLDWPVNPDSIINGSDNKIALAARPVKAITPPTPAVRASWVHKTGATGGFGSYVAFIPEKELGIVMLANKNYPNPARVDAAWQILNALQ
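AmpC (5.3 nM in the dispensed reagent) in 20 mM phosphate pH 7.0 with 0.01% (detergent screen) or 0.0001% Triton X-100 was preincubated with compounds for 15 min at room temperature. Nitrocefin was then added from an 800 uM solution, and hydrolysis was followed at 480 nm.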
SARS PLpro yeast: inhibitors of SARS-CoV papain-like protease in yeast. S. cerevisiae expressing SARS-CoV PLpro, growth rescue. Potency, µM (highest dose often 32.9 µM), for the others: at the highest dose activity, positive = growth rescue, hits mostly activators. hit rate 0.19% among 330,000. AID 485353; calls by dose curve; further: 0% is about no effect; nearly all actives have a fitted effect of over 55% in size
Pf growth 96h: inhibits malaria parasite growth, 96 h; P. falciparum luciferase reporter growth, 96 h; Potency, µM (highest dose often 28.7 µM), for inactives: at the top dose activity change, negative = inhibition, most hits filed as inhibitors; hit rate 6.9% among 320,000; further: on the % scale 0 is the no-effect control and ±100 the full control effect
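Compounds incubated with erythrocytes infected by luciferase-expressing P. falciparum (2% hematocrit, 0.05% parasitemia final) for 96 hours, 37 C in 5% CO2. Growth inhibition scored as decreased luciferase luminescence.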
AmpC detergent: blocks E. coli AmpC beta-lactamase in detergent assay; P00811; AmpC hydrolysis of nitrocefin, absorbance 480 nm, 0.01% Triton; Potency, µM (top dose mostly 114 µM), without a hit: top-dose activity change, negative = inhibition, usual class: inhibitors; hit rate 0.041% among 370,000; AID 485294;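 further: 0% = no-compound wells and -100% = no-enzyme wells; nearly all actives have a fitted effect of over 25% in size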
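20 mM phosphate pH 7.0 + 0.01% (detergent screen) or 0.0001% Triton X-100; 5.3 nM AmpC reagent; cpd preinc 15 min RT; nitrocefin (800 uM stock) to start; A480 q20 s × 4 min; Activity was normalised to no-enzyme and no-compound control wells.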
Pf growth 48h: P. falciparum growth inhibition at 48 hours (one generation) | P. falciparum luciferase growth in erythrocytes, 48 h | Potency, µM (series often up to 28.7 µM), without a hit: top-dose activity change, negative = inhibition, actives largely listed as inhibitors | hit rate 5.9% among 310,000 | AID 504832; further: on the % scale 0 is the no-effect control and ±100 the full control effect
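Compounds are pin-transferred into medium, infected erythrocytes (2% hematocrit, 0.1% parasitemia final) are added, and plates sit one parasite generation at 37 C in 5% CO2. Detection reagent is then added and luminescence measured.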
Sm TGR block: inhibitors of Schistosoma mansoni thioredoxin glutathione reductase | Q962Y6 | purified TGR, DTNB reduction, TNB absorbance 405 nm | Potency, µM (top dose mostly 114 µM), without a hit: top-dose activity change, negative = inhibition, most hits filed as inhibitors | hit rate 3% among 360,000 | AID 485364; further: on the % scale 0 is the no-effect control and ±100 the full control effect; nearly all actives have a fitted effect of over 60% in size
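Kinetic colorimetric format: TGR-catalysed, NADPH-driven DTNB reduction monitored via TNB absorbance. Enzyme dispensed at 20 nM; compound exposure 15 min at room temperature before reaction start.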
* = called active by the depositor; ? = inconclusive; nt = no result shown. A selection: hits, their analogues and other compounds. The true share with any hit is near 12%. Unless noted, the call rests on the fitted dose curve; in most records, active means well fitted curve in the direction sought with a large enough effect; inconclusive means small, poorly fitted or top-dose-only effect, or another doubt; inactive means no such curve, though single readings can be large; an effect the other way counts as inactive or inconclusive. Potency means the concentration at half of the fitted maximal effect.

SMILES	AmpC inh no detg	SARS PLpro yeast	Pf growth 96h	AmpC detergent	Pf growth 48h	Sm TGR block
CCOC(=O)c1[nH]c(C)c(C(=O)NCCC2=CCCCC2)c1C	-16.3%	2.0%	5.22µM*	?	85.2%	0.8%
O=C(c1ccccc1)c1ccc(N2CCN(C(=O)c3cccc(F)c3F)CC2)c(F)c1	41.7%	6.31µM*	-102.1%	0.5%	?	0.0%
CC(=O)c1cccc(NC(=O)C2CCCN(c3nnc(-n4cccc4)s3)C2)c1 (centres undefined)	nt	nt	nt	6.1%	nt	1.1%
COc1ccc(C2SCC(=O)N2Cc2ccccc2)cc1 (centres undefined)	-2.5%	-2.4%	9.8%	2.3%	13.5%	6.1%
CCOC(=O)N1CCN(CC(=O)c2ccc3c(c2)CCN3C(C)=O)CC1	7.5%	4.6%	8.9%	-20.5%	nt	20µM*
CC(C)CN(C(=O)c1ccc(N2CCCC2=O)cc1)c1c(N)n(Cc2ccccc2)c(=O)[nH]c1=O	-6.2%	-5.6%	?	-10.1%	?	39.8µM*
Cc1cc(NS(=O)(=O)c2ccc(NC(=O)c3cnc4sccn4c3=O)cc2)nc(C)n1	-32.1%	0.1%	61.0%	1.8%	38.0%	1.0%
Cc1nc2nc(SCC(=O)NCCCN3CCCC(C)C3)nn2c(C)c1Cc1ccccc1Cl (centres undefined)	58.8%	-3.4%	31.2%	3.5%	13.1µM*	-7.1%
CCOC(=O)c1cc(S(=O)(=O)NCc2ccccc2)[nH]n1	nt	nt	nt	17.0%	nt	0.4%
Cc1ccc(C(=O)OCn2nnc3ccccc3c2=O)cc1[N+](=O)[O-]	-25.2%	0.2%	2.62µM*	-3.1%	13.5%	5.8%
Fc1ccccc1C1c2cccn2CCN1C(=S)Nc1cccc(Br)c1 (centres undefined)	-31.0%	-2.8%	-27.2%	0.8%	9.28µM*	-7.9%
COc1ccc(N(C(=O)c2cnccn2)C(C(=O)NC2CCCCC2)c2cc(OC)c(OC)c(OC)c2)cc1 (centres undefined)	52.2%	1.7%	0.0%	-9.0%	?	9.1%
CC(C)CCn1c(SCc2ccc(F)cc2Cl)nc2ccsc2c1=O	nt	nt	nt	6.2%	nt	-17.3%
CCn1c(SCC(=O)N(C)c2c(N)n(Cc3ccccc3)c(=O)[nH]c2=O)nc2ccccc21	18.7%	0.9%	-2.4%	-5.2%	5.0%	2.1%
OCCN(CCO)c1nc(N2CCCCC2)c2nc(N(CCO)CCO)nc(N3CCCCC3)c2n1	92.5%	-8.0%	3.29µM*	-13.1%	2.08µM*	-2.8%
Cc1ccc(CSc2cn(CC(=O)N3CCCCCC3)c3ccccc23)cc1	nt	nt	nt	5.0%	nt	31.4%
C=CC[C@H](CC(=O)N(CCO)Cc1ccccc1)C(=O)N[C@@H](COC(=O)[C@@H](CC=C)Cc1ccc(F)cc1)Cc1c[nH]c2ccccc12	64.7%	3.3%	nt	nt	nt	nt
COc1ccc(C(=O)NCC(c2ccc(Cl)cc2)N2CCCCC2)cc1 (centres undefined)	nt	nt	nt	16.5%	nt	-3.3%
Cc1cccc(N2C(=O)c3cccc4c(N5CCCCC5)c([N+](=O)[O-])cc(c34)C2=O)c1C	-4.1%	-13.3%	372.2%	-5.1%	-15.9%	-2.3%
CC(C)CC1Nc2ncnc(N3CCN(c4ccccc4)CC3)c2N(Cc2ccc(Cl)cc2)C1=O (centres undefined)	-6.8%	1.0%	9.28µM*	?	9.28µM*	?
CCCCCCCn1c(NC(=O)CC)nc2ccccc21	29.3%	1.5%	0.928µM*	-1.5%	1.85µM*	33.7%
O=C(CC(=O)NCc1cccnc1)NCc1cccnc1	-14.3%	1.9%	10.4µM*	-2.8%	7.5%	-1.9%
COc1ccccc1-n1c2nc3ccccc3nc2c2c(=O)n(-c3cc(C)cc(C)c3)cnc21	0.5%	-28.2%	?	6.6%	13.1µM*	7.7%
CC(=O)N1CCOc2ccc(S(=O)(=O)N3CCN(c4cc(C)ccc4C)CC3)cc21	86.7%	-20.3%	25.9%	-6.5%	-0.3%	-12.8%
Cc1ccc(C(=O)Nc2nnc(S(=O)(=O)N3CCCc4ccccc43)s2)cc1	nt	nt	nt	2.0%	nt	5.5%
SMILES	AmpC inh no detg	SARS PLpro yeast	Pf growth 96h	AmpC detergent	Pf growth 48h	Sm TGR block
CCOc1cc(CNc2ccc3c(c2)OCCO3)cc(Br)c1OCC	-15.5%	-7.6%	2.08µM*	0.4%	1.85µM*	-11.4%
CC(C)C[C@@H](CN=[N+]=[N-])N1CCN(CC(C)C)CCC1=O	-10.9%	4.4%	66.9%	?	59.7%	4.7%
COc1ccc(C(CNC(=O)c2cc(S(=O)(=O)N3CCCC3)ccc2Cl)N2CCCC2)cc1 (centres undefined)	0.0%	-1.1%	9.28µM*	-10.8%	?	-8.4%
CC(C)(N)Cc1ccc(Cl)cc1	nt	nt	?	nt	-9.4%	nt
COc1cc(NC(=O)CN(C)S(=O)(=O)c2ccc3c(c2)CC(C)N3C(C)=O)cc(OC)c1 (centres undefined)	-1.3%	3.0%	?	-16.0%	0.0%	2.5%
CCn1c(=O)c2cc(C(=O)NCc3cccs3)sc2c2ccccc21	-8.6%	0.0%	2.33µM*	-4.7%	56.6%	-2.9%
Cc1ccccc1CNC(=O)Nc1ccc2c(c1)N(C)C(=O)c1ccccc1S2	nt	nt	nt	17.2%	nt	-3.7%
COc1ccc(OC)c2[nH]c(=O)c(CCNC(=O)c3ccc(S(=O)(=O)N4CCCCC4)cc3)cc12	168.3%	-1.1%	54.8%	0.6%	9.28µM*	7.5%
CO/N=C/C(c1ncc(C(F)(F)F)cc1Cl)S(=O)(=O)c1ccccc1 (centres undefined)	2.1%	-3.9%	9.28µM*	-0.2%	10.4µM*	-44.8%
COc1ccc(C(CNC(=O)c2ccc(S(=O)(=O)N3CCCC3)cc2)N2CCOCC2)cc1 (centres undefined)	67.2%	2.3%	?	-3.2%	?	-7.1%
CCC1(c2ccccc2)NC(=O)N(CC(=O)Nc2cccc(S(=O)(=O)N3CCCC3)c2)C1=O (centres undefined)	-39.8%	-3.7%	-24.7%	-13.3%	?	-6.3%
C=CCOc1c(Br)cc(CNc2ccc(NC(=O)CCC)cc2)cc1OCC	18.2%	-13.1%	61.1%	?	49.6%	-15.0%
CCc1nn2c(=O)cc(COC(=O)C3CCCCC3)nc2s1	nt	nt	nt	-1.4%	nt	-0.9%
CCc1ccc2oc(C(=O)N(Cc3cccc(Cl)c3)Cc3ccco3)c(C)c2c1	nt	nt	nt	8.8%	nt	4.1%
CCCN(CCC)C(=O)Cn1c(=O)n(-c2cccc(OC)c2)c(=O)c2c(C)c(C(=O)N(C)C)sc21	nt	nt	nt	7.9%	nt	5.7%
COc1ccccc1CNC(=O)Cn1c(=O)nc(-c2ccccc2)c2ccccc21	nt	nt	nt	9.5%	nt	-5.3%
COC(=O)C1=C(c2ccc(OC)c(OC)c2)C[C@@H]2CC[C@H]1N2C(=O)N1CCC(C)CC1	137.9%	-20.2%	?	4.1%	31.4%	3.6%
CC1=C(C(=O)Nc2ccccc2)C(c2ccccc2Cl)n2ncc(C(=O)Nc3cccc(C)c3)c2N1 (centres undefined)	nt	nt	nt	13.2%	nt	6.3%
Cn1c(CCN2CCCCC2)nc2cc(NC(=O)COc3ccc(Cl)cc3)ccc21	45.7%	2.3%	?	-14.8%	?	-3.4%
CN1CCc2c(sc(N)c2C(=O)c2ccc(Cl)cc2)C1	1.2%	1.3%	4.65µM*	-6.1%	?	-25.5%
CCCC(CCC)C(=O)OC1C[C@H]2CC[C@@H](C1)[N+]2(C)C (some centres undefined)	-10.3%	0.3%	4.26µM*	-14.8%	12µM*	12.5%

Compound activity deposited in PubChem by National Center for Advancing Translational Sciences (NCATS).
